The source of these data is article PMC11062922 (Nature Chemical Biology, 2023).

Structures are written as SMILES. Like-named read-outs stand apart in the source and are kept apart here.

Common to all, as to design: species or system human, MV4-11 + K-562 + COLO205 + SK-N-BE2 + OVCAR-8
Test [1] has as its system ATM. To be noted: read-out: apparent Kd, n = 1.
For test [2], the system named is BCR. To be noted: read-out: apparent Kd, n = 1.
The test system of test [3] is CAMKK2. To be noted: read-out: apparent Kd, n = 1.
In test [4] the test system is CHEK1. Conditions: read-out: apparent Kd, n = 1.
Test [5] concerns CSNK1D. Conditions: read-out: apparent Kd, n = 1.
In test [6] the test system is EPHA4. Conditions: read-out: apparent Kd, n = 1.
Test [7] relates to EPHA5. To be noted: read-out: apparent Kd, n = 1.
Test [8] concerns EPHB2. To be noted: read-out: apparent Kd, n = 1.
The subject of test [9] is EPHB4. To be noted: read-out: apparent Kd, n = 1.
Test [10] concerns PRKACA. To be noted: read-out: apparent Kd, n = 1.
The test system of test [11] is PRKAG2. To be noted: read-out: apparent Kd, n = 1.
The test system of test [12] is TNK1. To be noted: read-out: apparent Kd, n = 1.
Test [13] concerns TNK2. To be noted: read-out: apparent Kd, n = 1.
In test [14] the test system is PRKACB. To be noted: read-out: apparent Kd, n = 1.
Test [15] has as its system AURKA. To be noted: read-out: apparent Kd, n = 1.
Test [16] concerns MAPK10. To be noted: read-out: apparent Kd; compound concentrations:100 nM and 1000 nM (sheet 'Samples'); n = 1.
The test system of test [17] is MAPK9. To be noted: read-out: apparent Kd, n = 1.
For test [18], the system named is STK4. To be noted: read-out: apparent Kd, n = 1.
In test [19] the test system is CDK16. To be noted: read-out: apparent Kd; compound concentrations: 100 nM and 1000 nM (sheet 'Samples'), CATDS: 4.4691246534882996E-3; n = 1.
Test [20] has as its system MARK3. Conditions: read-out: apparent Kd; compound concentrations: 100 nM and 1000 nM (sheet 'Samples'), CATDS: 3.4367127016050499E-3; n = 1.
[21] abbreviates: compound concentrations:100 nM and 1000 nM (sheet 'Samples').

Take `Cc1ccc2c(-c3ccncc3)c(-c3ccc(F)cc3)nn2c1.Cl` [GW461484A]: the potency estimated from few doses was 0.262 µM in test [1] (setting [21]); 0.545 µM in test [2] (setting [21]); 1.18 µM in test [3] (setting [21]); 1.87 µM in [4] (setting [21]); 0.125 µM in [5] (setting [21]); 0.55 µM in test [6] (setting [21]). The potency estimated from few doses is 0.429 µM in test [7] (setting [21]); 0.341 µM in test [8] (setting [21]); 0.275 µM in [9] (setting [21]); 1.9 µM in test [10] (setting [21]); 0.417 µM in test [11] (setting [21]); 0.28 µM in [12] (setting [21]). Also, the potency estimated from few doses in test [13] (setting [21]) was 0.328 µM.
Turning to `CCn1c(-c2nonc2N)nc2c(C#CC(C)(C)O)nc(OCCN)cc21.CCn1c(-c2nonc2N)nc2c(C#CC(C)(C)O)nc(OCCN)cc21.Cl.Cl` [GSK902056A], the values for the potency estimated from few doses in test [10] (setting [21]) and in test [14] (setting [21]) were 1.2 µM and 1 µM, respectively.
Consider `CNC(=O)c1ccccc1Nc1nc(Nc2ccc(N3CCOCC3)cc2)ncc1Cl.Cl` [GSK1576028A], for which the potency estimated from few doses was 0.011 µM in test [15] (setting [21]); 0.781 µM in [2] (setting [21]); 0.0601 µM in test [16]; 0.22 µM in test [17] (setting [21]); 0.587 µM in test [11] (setting [21]); 0.675 µM in test [18] (setting [21]). For the same compound, the values for the potency estimated from few doses in test [12] (setting [21]) and in test [13] (setting [21]) were 0.00793 µM and 0.731 µM, respectively.
Take `CCn1c(-c2nonc2N)nc2c(-c3ccccc3)ncc(OCCCN)c21.CCn1c(-c2nonc2N)nc2c(-c3ccccc3)ncc(OCCCN)c21.O=C(O)C(F)(F)F.O=C(O)C(F)(F)F` [GSK260205A]: the potency estimated from few doses in [5] (compound concentrations: 100 nM and 1000 nM (sheet 'Samples'), CATDS: 4.20751700104477E-2) was 0.469 µM; in test [10] (compound concentrations: 100 nM and 1000 nM (sheet 'Samples'), CATDS: 2.90938755589953E-2), 1.48 µM; in [14] (compound concentrations: 100 nM and 1000 nM (sheet 'Samples'), CATDS: 3.9372517693277299E-2) it was 0.557 µM.
On to `Cn1ncc2c(N)ncnc21` [SKF-18267], for which the potency estimated from few doses is 0.152 µM in [1] (compound concentrations: 100 nM and 1000 nM (sheet 'Samples'), CATDS: 1.5157721070637E-2); 0.594 µM in test [15] (compound concentrations: 100 nM and 1000 nM (sheet 'Samples'), CATDS: 5.9187216005476898E-3); 0.729 µM in test [2] (compound concentrations: 100 nM and 1000 nM (sheet 'Samples'), CATDS: 5.2917709527679404E-3); 0.967 µM in test [3] (compound concentrations: 100 nM and 1000 nM (sheet 'Samples'), CATDS: 4.5998229458051997E-3); 1.03 µM in test [19]; 1.83 µM in test [4] (compound concentrations: 100 nM and 1000 nM (sheet 'Samples'), CATDS: 3.5654135420005399E-3). Further, the potency estimated from few doses in [5] (compound concentrations: 100 nM and 1000 nM (sheet 'Samples'), CATDS: 5.3650887558765398E-3) was 0.71 µM; in test [6] (compound concentrations: 100 nM and 1000 nM (sheet 'Samples'), CATDS: 3.9748200426908999E-3) it was 1.36 µM; in [7] (compound concentrations: 100 nM and 1000 nM (sheet 'Samples'), CATDS: 5.0507447831964402E-3), 0.798 µM; in [8] (compound concentrations: 100 nM and 1000 nM (sheet 'Samples'), CATDS: 4.50420726302921E-3), 1.01 µM; in test [9] (compound concentrations: 100 nM and 1000 nM (sheet 'Samples'), CATDS: 5.4338505062104699E-3), 0.694 µM; in test [17] (compound concentrations: 100 nM and 1000 nM (sheet 'Samples'), CATDS: 4.8352586021379899E-3), 0.871 µM. For the same compound, the potency estimated from few doses was 2.06 µM in [20]; 1.5 µM in test [10] (compound concentrations: 100 nM and 1000 nM (sheet 'Samples'), CATDS: 3.8266361716822101E-3); 0.85 µM in [14] (compound concentrations: 100 nM and 1000 nM (sheet 'Samples'), CATDS: 4.8946075790836903E-3); 0.539 µM in [11] (compound concentrations: 100 nM and 1000 nM (sheet 'Samples'), CATDS: 6.26452346247391E-3); 1.05 µM in [18] (compound concentrations: 100 nM and 1000 nM (sheet 'Samples'), CATDS: 4.4233826553232904E-3); 0.714 µM in test [12] (compound concentrations: 100 nM and 1000 nM (sheet 'Samples'), CATDS: 5.3510619534007497E-3). The potency estimated from few doses in [13] (compound concentrations: 100 nM and 1000 nM (sheet 'Samples'), CATDS: 5.8659667131667897E-3) was 0.604 µM.
For the compound `Cc1cccc2c(-c3ccncn3)c(-c3ccc(F)cc3)nn12` [GW515532X], the potency estimated from few doses in [5] (compound concentrations: 100 nM and 1000 nM (sheet 'Samples'), CATDS: 0.213897093745788) was 1.92 µM.
For `Fc1ccc(-c2c(-c3ccncc3)[nH]c3cccnc23)cc1` [RO1153853-000], the potency estimated from few doses was 0.0994 µM in [5] (compound concentrations: 100 nM and 1000 nM (sheet 'Samples'), CATDS: 0.18196610661617901); 0.541 µM in test [17] (compound concentrations: 100 nM and 1000 nM (sheet 'Samples'), CATDS: 7.2614011783570201E-2).
